From PubChem
Only some compounds are listed: those with a hit (about 2.9% of all), similar ones and a draw of the others.
ClpP mod = qHTS Assay for Activators of ClpP | ATP-dependent Clp protease proteolytic subunit (Bacillus subtilis (strain 168)), P80244 | purified B. subtilis ClpP, FRET peptide cleavage, 20 min | Potency, µM (highest dose often 57.5 µM), for the others: at the highest dose activity change, negative = active | hit rate 1.9% among 340,000; active = well fitted falling curve with a large enough effect; inconclusive = small, poorly fitted or top-dose-only effect; inactive = no such curve, though single readings can be large or run the other way; note: potency is the fitted concentration of half-maximal effect; the source files actives as falling curves though it sought activators and does not explain the sign; nearly all actives have a fitted effect of over 65% in size
Target sequence (P80244 whole entry, looked up): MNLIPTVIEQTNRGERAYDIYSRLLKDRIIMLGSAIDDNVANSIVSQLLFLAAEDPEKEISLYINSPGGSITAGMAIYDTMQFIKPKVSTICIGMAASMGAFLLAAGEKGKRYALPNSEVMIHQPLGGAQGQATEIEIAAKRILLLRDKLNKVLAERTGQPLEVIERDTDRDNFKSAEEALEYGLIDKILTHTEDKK
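Purified B. subtilis ClpP, 10 microg/mL final in Tris/HCl pH8 with KCl, BSA, glycerol and Tween-20, cleaved an Abz/nitrotyrosine-quenched decapeptide. Fluorescence (ex 320, em 430) was read at 0 and 20 min at room temperature. Delta was normalized to 5.8 microM ADEP and DMSO/no-enzyme controls.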
HEK293 tox = cytotoxicity counter-screen for GLP-1 receptor inverse agonists; HEK293 cAMP-luciferase reporter cells, luminescence, 24 h; Potency, µM (series often up to 38.3 µM), for inactives: at the top dose activity change, negative = inhibition, usual class: inhibitors; AID 624418; hit rate 0.13% among 410,000;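 note: loss of luciferase light is scored as toxicity; potency is the fitted concentration of half-maximal effect; % is set by controls: 0 for no effect and ±100 for the full control effect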
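Luminescence readout: signal drop marks cytotoxicity. Plated cells grew 12 h at 37 °C, 5% CO2, received 23 nL compound for 24 h, then got luciferase reagent, read after 12 min at RT.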
GLP-1R agonist = GLP-1 receptor (human) agonism | HEK293 GLP-1R CRE-luciferase, luminescence, 4-6 h; cells express a hypersensitive GLP-1R form | Potency, µM (top dose mostly 45.6 µM), without a hit: at the highest dose activation, usual class: activators | hit rate 0.007% among 380,000 | AID 624172; note: potency is the fitted concentration of half-maximal effect; % of control where 0% means no effect
Target sequence (P43220 whole entry, looked up): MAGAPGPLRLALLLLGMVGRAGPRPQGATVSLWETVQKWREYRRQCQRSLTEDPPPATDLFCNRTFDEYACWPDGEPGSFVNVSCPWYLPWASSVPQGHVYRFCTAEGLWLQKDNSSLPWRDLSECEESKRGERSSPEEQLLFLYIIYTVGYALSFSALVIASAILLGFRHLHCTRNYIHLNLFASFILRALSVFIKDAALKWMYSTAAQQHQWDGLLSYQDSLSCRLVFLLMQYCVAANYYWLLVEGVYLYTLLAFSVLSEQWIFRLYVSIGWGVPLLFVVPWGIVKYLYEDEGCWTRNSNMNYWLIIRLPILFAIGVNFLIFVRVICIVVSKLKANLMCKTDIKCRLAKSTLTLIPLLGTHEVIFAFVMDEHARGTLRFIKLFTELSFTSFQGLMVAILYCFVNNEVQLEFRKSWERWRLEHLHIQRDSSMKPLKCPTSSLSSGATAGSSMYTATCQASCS
GLP1R inv ag = inverse agonists of human GLP-1 receptor; P43220; HEK293 GLP-1R CRE-luciferase, luminescence, 24 h; GLP-1R form is constitutively active; Potency, µM (series often up to 38.3 µM), for the others: at the top dose activity change, negative = inhibition, actives largely listed as inhibitors; hit rate 1.6% among 410,000; note: potency is the fitted concentration of half-maximal effect; % is set by controls: 0 for no effect and ±100 for the full control effect; nearly all actives have a fitted effect of over 55% in size
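Seeding at 200 cells/uL, 12 h culture, 24 hr compound treatment, then luciferase reagent and a luminescence read; cells are HEK293 stably expressing a constitutively active GLP-1R plus cAMP-responsive luciferase.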
LDHA inh = LDHA (human) enzyme inhibition | P00338 | purified LDHA, NADH/diaphorase-resazurin fluorescence; active compounds read low | activity change, % (values are at about 110 or 230 µM) | hit rate 0.15% among 480,000; in the data active = activity change below about -30%; inconclusive = mostly about -25% to -30%;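 note: plate controls were DMSO wells for no effect and wells without enzyme for full effect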
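Resorufin fluorescence (ex540/em590), read at 0 and 20 min after diaphorase/resazurin addition, reports the NADH left after a 5 min room-temperature reaction of 2 nM human LDH5 with 0.06 mM NADH and 0.2 mM pyruvate.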
p53 reactivator = restores transcriptional activity of mutant p53; H1299 p53-A138V BP100-luciferase reporter, luminescence, 24 h; Potency, µM (titrated, usually from 92.2 µM), for the others: top-dose activity change, positive = activation, most hits filed as activators; hit rate 0.063% among 320,000; AID 504706; note: potency is the fitted concentration of half-maximal effect; % of control where 0% means no effect; nearly all actives have a fitted effect of over 45% in size
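p53-null H1299 cells stably carrying temperature-sensitive p53-A138V and a BP100-luciferase reporter were pinned with compounds (4-point, 1:5 series) and held 24 hrs at 37 deg C. Luminescence was read 10 min after detection reagent.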
* hit, by the source's call; i = inactive; u = inconclusive; x = no result given; [ ] = remark or other dose. Unless noted, calls come from the whole dose curve; as a rule, active = well fitted curve in the direction sought with a large enough effect; inconclusive = small, poorly fitted or top-dose-only effect, or another doubt; inactive = no such curve, though single readings can be large; an effect the other way counts as inactive or inconclusive.

SMILES | ClpP mod | HEK293 tox | GLP-1R agonist | GLP1R inv ag | LDHA inh | p53 reactivator
Cc1ccc(NC(=O)c2cnn(C)c2)cc1[N+](=O)[O-] | -2.2% | -2.2% | 6.1% | 11.4% | -1.6 | 19.0%
Nc1nc(OCC(F)(F)F)cc(Oc2ccccc2F)n1 | -1.2% | -25.4% | 23.8% | u | 5.4 | u
O=C(NC(=S)Nc1ccc(Oc2ccc(Cl)cc2)cc1)c1ccccc1 | -0.9% | u | -5.9% | 12.6µM* | -7.5 | -6.4%
CC1=C(c2ccc(C)c(C)c2)S(=O)(=O)N(Cc2ccc(C(=O)NCc3ccccc3F)cc2)C1=O | 14.1µM* | 16.3% | x | 5.9% | -8.8 | x
Cc1ccc(OCC(=O)N2CC3(C)CC2CC(C)(C)C3)cc1 (centres undefined) | -1.4% | -10.3% | -0.2% | 10µM* | 2.0 | 0.9%
COc1ccccc1Oc1coc2cc(O)ccc2c1=O | 28.2µM* | 35.5% | 1.7% | 0.4% | -4.0 | 1.0%
COc1cc(OCc2ccccc2)c(OC)c(OCc2ccccc2)c1 | x | -1.8% | 6.8% | u | 26.1 | x
O=C(/C=C/c1ccc(Br)o1)Nc1nnc(C2CC2)s1 | x | x | x | x | x | 6.9%
CC(=O)Nc1cccc(CP(=O)(c2ccccc2)c2ccccc2)c1 | 31.6µM* | -2.1% | -0.8% | -8.2% | -10.9 | -2.8%
Cn1c(-c2ccccc2)cnc1SCC(=O)N1CCCCC1 | -8.3% | -13.2% | -31.5% | 3.98µM* | -8.2 | 7.7%
COC(=O)C(C)Oc1cc(OC(C)C(=O)OC)c2c(C)c(Cl)c(=O)oc2c1 (centres undefined) | x | -1.1% | 8.3% | 7.9% | -3.0 | 3.3%
Cc1ccc(Cn2ccc(NC(=O)CCSc3nc(-c4ccco4)cc(C(F)(F)F)n3)n2)cc1 | -3.0% | -16.5% | -2.4% | u | -1.3 | 16.5%
COCCn1c(N)c(C(=O)NCc2cccs2)c2nc3ccccc3nc21 | 31.6µM* | 164.0% | 4.2% | u | 9.3 | -1.3%
Cc1ccc(C(CNS(=O)(=O)c2ccc(F)cc2)N2CCN(C)CC2)cc1 (centres undefined) | -0.1% | 1.6% | 1.4% | u | -0.6 | 0.4%
O=C(Nc1ccccn1)C1(c2ccccc2)CCCC1 | 2.4% | -15.0% | -11.8% | u | -7.1 | 8.0%
CCc1c(C)c2ccc(OCC(=O)OC)cc2oc1=O | 14.1µM* | 13.3% | 12.2% | 0.0% | 0.0 | 0.6%
CCCCCCCCN1C(=O)[C@H](CC(=O)NCc2cccs2)C[C@@]2(C(=O)OC)CC(C)(C)CC=C12 | 1.7% | -6.0% | x | 8.91µM* | 4.5 | x
CCOC(=O)CSc1nnc(-c2ccccc2NC(=O)c2ccccc2)o1 | -25.2% | -13.5% | -1.5% | 0.4% | -0.3 | -11.2%
CCOC(=O)c1c(NC(=O)c2nn(CC)cc2Br)sc2c1CCCCC2 | 28.2µM* | 4.6% | -1.6% | -1.8% | -0.8 | 7.2%
CCc1ccc(C=NC23CN4CN(CN(C4)C2)C3)s1 | 0.9% | 1.4% | -10.7% | 9.5% | 3.0 | 4.2%
CCC(C)NC(=O)Cc1csc(NC(=O)Nc2ccccc2OC)n1 (centres undefined) | x | x | x | x | 5.9 | x
O=C(Nc1ccccc1-c1nnc(SCc2ccccc2Cl)o1)c1ccccc1 | 20µM* | -10.9% | -4.9% | -4.9% | 0.5 | -3.9%
O=c1cc(-c2ccccc2)nc2nc(-c3ccccc3)[nH]n12 | -14.1% | -16.8% | 5.7% | 6.2% | 1.7 | 31.6µM*
Cc1cccc(C(=O)Nc2nc(-c3nnn(-c4cc(C)ccc4C)c3C)ns2)c1 | -9.7% | -1.4% | x | u | -16.4 | x
CNCCCC1Sc2ccccc2Oc2ccccc21 (centres undefined) | -1.2% | u | 0.1% | 5.01µM* | -17.2 | -7.9%
SMILES | ClpP mod | HEK293 tox | GLP-1R agonist | GLP1R inv ag | LDHA inh | p53 reactivator
COc1ccccc1OCCn1cc(C(=O)c2ccco2)c2ccccc21 | -2.8% | -13.8% | -6.2% | 12.6µM* | -4.0 | -0.8%
c1ccc(COc2ccc(-c3cc4nc(NCCOc5ccccc5)ccn4n3)cc2)cc1 | 4.4% | -1.8% | -4.4% | u | -9.0 | x
CCC(=O)Nc1cc2nn(-c3ccc(C)cc3)nc2cc1C | 4.7% | 6.6% | 0.2% | -52.1% | 1.9 | 12.0%
CCC(C)Sc1cccc(-c2nc3cnccn3c2NC2CCCCC2)c1 (centres undefined) | u | 113.3% | -1.9% | 10µM* | 1.4 | -11.7%
CCOC(=O)c1ccc2nc(C)c3c(c2c1)OC(C)C3 (centres undefined) | 31.6µM* | -7.3% | u | 14.0% | -2.3 | -13.0%
Cc1ccc(C)c(C(Nc2ccccc2)c2ccc3ccc(C)nc3c2O)c1 (centres undefined) | -4.8% | 11.6% | x | 5.62µM* | 9.1 | x
CCOC(=O)C1=CN(C)C=C(C(=O)OCC)C1c1ccsc1 | 8.91µM* | i | 6.9% | 1.0% | 0.0 | -20.9%
Cc1cccc(C)c1NC(=O)C1(C)CCC(=O)N1C1CC1 (centres undefined) | 1.7% | -0.2% | -4.0% | 24.7% | -6.2 | x
O=C(CC(O)(CC(=O)OCc1ccccc1)C(=O)OCc1ccccc1)OCc1ccccc1 | x | -0.8% | 8.8% | 8.91µM* | 0.9 | x
Cc1ccc(C(=O)Nc2ccccc2C(=O)N2CC3(C)CC2CC(C)(C)C3)cc1 (centres undefined) | -5.6% | 58.8% | 4.0% | 10µM* | -0.6 | -0.2%
C/C(=N/NC(=O)c1ccncc1)c1cc2ccc(O)cc2oc1=O | 31.6µM* | i | -4.2% | 11.2% | 3.9 | -1.7%
CC(C)c1ccc(/C=C/C(=O)Nc2ccc(Br)cc2F)cc1 | x | x | x | x | -0.7 | x
NC(=O)c1cc(N2C(=O)C=CC2=O)ccc1Cl | -1.7% | 4.9% | -13.3% | 0.0% | 0.4 | -48.5%
Cc1cc2sc3ccccc3c(=O)c2c(C)c1O | 25.7% | 61.9% | u | 28.7% | 0.5 | 19.2%
COC(=O)C1=CN(C(C)C)C=C(C(=O)OC)C1c1ccsc1 | x | x | x | x | 1.6 | x
O=C(OCC(=O)N1CCCC1=O)c1cc(-c2ccco2)nc2ccccc12 | x | x | x | x | 12.2 | x
Cc1cccc(Cc2c(C)[nH]c(=O)c(C#N)c2C)c1 | -9.6% | 4.6% | 18.8% | 9.2% | -1.4 | -1.2%
CCOc1ccc(-n2cc(-c3ccccc3)c3c(NCc4ccc(F)cc4)ncnc32)cc1 | 5.0% | -3.3% | x | 1.41µM* | 1.0 | x
Cc1ccc(C)c(NS(=O)(=O)c2cc3c(cc2C)n(C)c(=O)c(=O)n3C)c1 | -10.7% | -2.0% | x | 9.1% | -2.1 | x
COc1ccccc1NC(=O)Nc1nc(CC(=O)N2CCN(c3ccccc3F)CC2)cs1 | x | -11.9% | -0.9% | 10µM* | -1.6 | 12.6%
COc1ccc(C(NC(C)=O)c2ccc3cccnc3c2O)cc1OC (centres undefined) | -1.0% | x | x | x | 10.3 | x
